# Most compounds without a hit are left out; they make up all but 21% or so of the library.
# Pf growth 96h: P. falciparum growth inhibition at 96 hours; P. falciparum luciferase reporter growth, 96 h; Potency, µM (highest dose often 28.7 µM), usual class: inhibitors; 320,000 compounds, 6.9% hits; AID 504834
#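 Cell-based qHTS: luciferase-tagged P. falciparum in erythrocytes (2% hematocrit, 0.05% parasitemia final) incubated with compounds for 96 hours, 37 C, 5% CO2; luciferase detection reagent then added and luminescence measured.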
# Shiga toxin inh: blocks Shiga toxin action in Vero cells; Vero cells, Shiga toxin protein synthesis inhibition reporter; inhibition, % at 38.7 µM; 290,000 compounds, 9.2% hits; AID 2315; in the data active means inhibition mostly above about 28%, no sharp cut-off; inactive means mostly below about 43%
# HCV inh: HCV inhibition; Huh7.5.1 HCVcc-Cre infection, luciferase reporter, 44 h; Potency, µM (highest dose often 41.8 µM), most hits filed as inhibitors; 340,000 compounds, 3.4% hits; AID 651820
#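 Seed cells (1,000/well) for 4 h; treat with compound and infect with HCVcc-Cre, moi about 0.5. Incubate 44 h, then detect luciferase activity.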
# Pf growth 48h: P. falciparum growth inhibition at 48 hours (one generation); P. falciparum luciferase growth in erythrocytes, 48 h; Potency, µM (series often up to 28.7 µM), hits mostly inhibitors; 310,000 compounds, 5.9% hits; AID 504832
#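 A one-generation exposure of luciferase-tagged malaria parasites in RPMI 1640/Albumax erythrocyte culture, 37 C and 5% CO2. Inhibition is inferred from decreased luminescence after adding detection reagent.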
# AMA1 RON2 block: inhibitors of Plasmodium falciparum AMA1-RON2 interaction; AlphaScreen AMA1-biotinylated RON2 peptide binding; 360,000 compounds, 0.2% hits; Potency, µM (highest dose often 58.2 µM), most hits filed as inhibitors; AID 720542; further: nearly all actives have a fitted effect of over 45% in size
#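 AMA1 (3D7) with his tag at 25 nM final met compounds first, then biotinylated RON2 peptide at 25 nM; detection used donor plus acceptor beads, 10 µg/mL apiece, read by AlphaScreen after 30 min at room temperature.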
# Cycloheximide cs: affects cycloheximide protein synthesis inhibition readout, counter-screen; max response, %; 300,000 compounds, 12% hits; cell reporter, cycloheximide protein synthesis inhibition counterscreen; in the data active means max response mostly above about 13%, no sharp cut-off; inactive means mostly below about 14%; further: read at 38.3 µM for the half of the compounds with a filed dose
# Hits are given with their value; i = inactive; ? = inconclusive; nt = not tested or not shown; + = active, no number; [ ] = remark or other dose. Unless noted, the call rests on the fitted dose curve; in most records, active means well fitted curve in the direction sought with a large enough effect; inconclusive means small, poorly fitted or top-dose-only effect, or another doubt; inactive means no such curve, though single readings can be large; an effect the other way counts as inactive or inconclusive.
SMILES,Pf growth 96h,Shiga toxin inh,HCV inh,Pf growth 48h,AMA1 RON2 block,Cycloheximide cs
Cc1ccc2cc(F)c(F)c(F)c2n1,nt,nt,nt,nt,i,nt
COc1ccc(-n2c(=O)c(CCC(=O)N3CCC(C)CC3)nc3ccccc32)cc1,?,nt,?,9.3µM,i,nt
CC(CC(=O)Nc1ccc2c(c1)OCO2)c1ccccc1 (centres undefined),i,i,i,i,i,15
C(=N\NC1=Nc2cccc3cccc1c23)/c1ccccn1,?,97,2.8µM,?,i,53
O=C(Cn1cc2c(n1)CCCC2)NC1CCCCCC1,?,i,i,i,i,i
CCCC(=O)NC(c1ccccc1)c1c(O)ccc2ccccc12 (centres undefined),i,i,?,i,i,i
CC(C)=NOC(=O)c1ccc(-c2ccccc2)cc1,?,i,i,?,i,i
COc1cc2c(cc1OC)C(C(=O)O)C(c1ccc(C)o1)N(C)C2=O (centres undefined),13µM,i,i,i,i,i
CC1(C)CC(=O)c2sc(NS(=O)(=O)c3ccc([N+](=O)[O-])cc3)nc2C1,?,i,i,i,i,46
CSc1nc(N2CCN(Cc3ccc4c(c3)OCO4)CC2)c2ccccc2n1,?,i,?,?,i,i
C=CCn1c(=O)/c(=C/c2ccsc2)s/c1=C(\C#N)C(=O)NCCN1CCOCC1,nt,nt,i,nt,i,nt
COc1ccc(-n2cccc2/C=C2/NC(=O)N(c3cccc(Cl)c3)C2=O)cc1,i,i,i,i,i,21.7
Cc1ccc(C(=O)CSc2nnc(N)s2)c(C)c1,i,78,i,i,i,38
Cc1ccc(/C=C(\NC(=O)c2ccc(C)cc2)C(=O)NCCCn2ccnc2)cc1,i,i,i,i,i,i
CCC(=O)NC(c1cccs1)c1ccc2cccnc2c1O (centres undefined),?,i,3.55µM,2.33µM,i,i
COc1ccccc1CNC(=O)C(CC(C)C)NC(=O)C1CCC(C)CC1 (centres undefined),13µM,i,i,nt,i,i
COc1ccc(S(=O)(=O)N(CC(=O)N/N=C/c2cccs2)c2ccc(C)cc2)cc1OC,nt,i,?,i,i,i
OC(c1ccc(Cl)c(F)c1)c1ncc(-c2ccccc2F)[nH]1 (centres undefined),nt,nt,nt,nt,i,nt
CCS(=O)(=O)N1CCC(C(=O)Nc2ccccc2OC)CC1,i,i,i,i,i,i
CCOC(=O)c1cnn(-c2cc(Oc3ccccc3)ncn2)c1N,i,i,i,i,i,i
COC(=O)C(CC(=O)c1ccccc1)CC(=O)c1ccccc1,i,42.7,i,i,i,17.5
O=C(N/C(=C/c1ccc(Br)cc1)c1nc2ccccc2[nH]1)c1ccco1,i,50.8,i,i,i,14.7
CC(C)CC(=O)NC(c1cccs1)c1ccc2cccnc2c1O (centres undefined),i,i,2.82µM,?,i,i
Cc1onc(-c2ccccc2)c1CNC(=O)Nc1cccc(Cl)c1,9.28µM,i,?,i,i,i
COC(=O)C1CN(C#N)N(c2ccc(Cl)cc2)C12c1ccccc1-c1ccccc12 (centres undefined),i,i,4µM,3.3µM,i,i
SMILES,Pf growth 96h,Shiga toxin inh,HCV inh,Pf growth 48h,AMA1 RON2 block,Cycloheximide cs
CN(C)c1ccc(N=c2sc3ccccc3n2C)cc1,?,89,i,nt,24µM,54
CC(C)c1ccc(C2CC(c3ccc(Br)cc3)=NN2C(N)=S)cc1 (centres undefined),?,+,?,?,i,i
Cc1ccc(C)c(N2CCN(C(=O)c3ccc4nsnc4c3)CC2)c1,i,i,?,?,i,i
O=C(c1ccc2nc(-c3ccccc3)c(-c3ccccc3)nc2c1)N1CCCCC1,i,i,i,i,i,i
COc1ccc(CNC(=O)COC(=O)c2cc(C)oc2C)cc1,nt,nt,nt,nt,i,nt
Cn1nnc2cc(C(=O)N3CCC(c4ccccc4)C3)ccc21 (centres undefined),i,27,i,i,i,10
CCCCNC(=O)C1(C)CCC(=O)N1CCOC (centres undefined),nt,nt,nt,nt,i,nt
COc1ccc(Cl)cc1NC(=O)c1nnn(CC(=O)Nc2ccc3c(c2)OCO3)c1N,15µM,i,i,i,i,i
O=C(N/N=C/c1ccco1)c1ccc(NC(=O)c2ccccc2Cl)cc1,?,i,i,i,i,i
O=C(CN1CCN(c2ccccn2)CC1)N1c2ccccc2CCc2ccccc21,?,i,i,15µM,?,i
COc1ccc(C2=NN(C(=O)CCC(=O)O)C(c3ccc(OC)c(OC)c3)C2)cc1 (centres undefined),12µM,i,i,i,i,i
COc1ccccc1C(=O)NC(=O)CSc1nnc(SC)s1,i,nt,i,i,i,nt
Cn1c(=O)n(CCOc2ccc([N+](=O)[O-])cc2)c2ccccc21,i,67.5,i,i,i,26.2
O=C(Nc1ccc2nc3n(c(=O)c2c1)CCCCC3)c1c(F)ccc([N+](=O)[O-])c1F,?,89.4,14.1µM,?,i,92.4
COC(=O)c1sc(=S)n(-c2ccccc2OC)c1N,?,i,i,i,i,i
COc1ccc(N2CCN(C(=O)c3ccc(COc4ccc([N+](=O)[O-])cc4)o3)CC2)cc1,i,i,?,?,?,i
Cc1c(-n2c(SCC(=O)C(C)(C)C)nc3ccccc3c2=O)c(=O)n(-c2ccccc2)n1C,i,i,i,?,i,i
CCN(C(=O)Cc1c(C(=O)O)[nH]c2ccccc12)c1ccc(OC)cc1,i,i,i,i,i,i
CCOC(=O)c1ccc(NC(=O)N(CC)CC)cc1,i,62,i,i,i,37
COc1cc(NC(=O)c2cc(-c3ccco3)on2)cc(OC)c1OC,?,i,?,i,i,i
O=C(CSc1nnc(-c2ccccn2)n1Cc1ccccc1)NC1CCCC1,?,i,i,8.3µM,i,i
Cc1ccc(C)c(N2CC(C(=O)Nc3cc(C)on3)CC2=O)c1 (centres undefined),i,i,i,i,i,i
O=[N+]([O-])c1ccc(OCCN2CCNCC2)cc1,?,i,i,i,i,i
